# For some assays here: Potency and affinity values are given separately.
# How the values were obtained:
# Set-up in all cases: scale not given: direction of the effect not stated beside the values
# [1] = target: Protein translocase subunit SecA (Escherichia coli (strain K12)) (UniProt P10408); assay: Assay to Identify E. coli SecA ATPase Inhibitors; type: functional; conditions: 30 µM
# [2] = target: T1, Ubiquitin-activating enzyme e1, putative (Leishmania donovani (strain BPK282A1)) (UniProt E9BSI1); assay: Leishmania donovani Ubiquitin Activating Enzyme (LdE1); type: functional; conditions: 30 µM
# T1 sequence (whole entry): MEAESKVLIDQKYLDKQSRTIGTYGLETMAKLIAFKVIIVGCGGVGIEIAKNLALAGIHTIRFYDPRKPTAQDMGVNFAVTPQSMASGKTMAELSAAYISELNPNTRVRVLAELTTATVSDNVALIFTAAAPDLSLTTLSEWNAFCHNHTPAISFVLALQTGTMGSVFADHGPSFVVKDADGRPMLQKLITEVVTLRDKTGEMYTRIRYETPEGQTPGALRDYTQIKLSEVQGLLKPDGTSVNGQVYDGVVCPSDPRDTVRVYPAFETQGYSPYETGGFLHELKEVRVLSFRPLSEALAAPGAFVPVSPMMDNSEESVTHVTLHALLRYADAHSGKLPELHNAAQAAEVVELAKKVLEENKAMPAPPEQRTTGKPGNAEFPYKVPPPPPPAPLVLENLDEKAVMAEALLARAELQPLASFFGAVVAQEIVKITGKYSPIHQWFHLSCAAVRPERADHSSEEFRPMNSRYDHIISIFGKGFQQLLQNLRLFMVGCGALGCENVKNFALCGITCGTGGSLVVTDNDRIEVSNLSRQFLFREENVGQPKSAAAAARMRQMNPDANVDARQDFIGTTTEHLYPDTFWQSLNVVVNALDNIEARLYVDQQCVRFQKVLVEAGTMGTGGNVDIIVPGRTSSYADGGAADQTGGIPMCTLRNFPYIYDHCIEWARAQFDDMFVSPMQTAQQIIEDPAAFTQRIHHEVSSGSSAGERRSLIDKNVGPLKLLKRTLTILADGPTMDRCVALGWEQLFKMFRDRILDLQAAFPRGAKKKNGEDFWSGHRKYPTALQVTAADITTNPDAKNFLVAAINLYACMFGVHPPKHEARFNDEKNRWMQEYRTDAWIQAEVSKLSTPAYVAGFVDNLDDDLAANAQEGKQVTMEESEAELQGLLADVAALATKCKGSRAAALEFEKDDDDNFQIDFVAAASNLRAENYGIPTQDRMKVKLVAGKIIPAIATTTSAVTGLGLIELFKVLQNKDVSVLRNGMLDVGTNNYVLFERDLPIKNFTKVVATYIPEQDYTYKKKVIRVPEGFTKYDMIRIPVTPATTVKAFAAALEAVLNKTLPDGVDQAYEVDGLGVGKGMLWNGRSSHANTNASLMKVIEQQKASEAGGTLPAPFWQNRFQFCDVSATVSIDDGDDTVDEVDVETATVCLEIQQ
# [3] = target: AMP-activated protein kinase, AMPK (Homo sapiens) (UniProt P54646+O43741+P54619+Q9UGJ0+Q9Y478+Q13131+Q9UGI9); assay: AMP-dependent Kinase enzyme assay. An in vitro enzyme assay that detects ADP turnover that is directly proportional to AMPK activity. This uses naive AMPK that is activated during the assay with MK-8722; type: functional; conditions: 30 µM
# [4] = target: Sialic acid-binding Ig-like lectin 9 (Homo sapiens) (UniProt Q9Y336); assay: Hs-Siglec9 ALPHAscreen SOP 20170721; conditions: 10 µM
# Sequence of Sialic acid-binding Ig-like lectin 9 (Homo sapiens) (Q9Y336 whole entry): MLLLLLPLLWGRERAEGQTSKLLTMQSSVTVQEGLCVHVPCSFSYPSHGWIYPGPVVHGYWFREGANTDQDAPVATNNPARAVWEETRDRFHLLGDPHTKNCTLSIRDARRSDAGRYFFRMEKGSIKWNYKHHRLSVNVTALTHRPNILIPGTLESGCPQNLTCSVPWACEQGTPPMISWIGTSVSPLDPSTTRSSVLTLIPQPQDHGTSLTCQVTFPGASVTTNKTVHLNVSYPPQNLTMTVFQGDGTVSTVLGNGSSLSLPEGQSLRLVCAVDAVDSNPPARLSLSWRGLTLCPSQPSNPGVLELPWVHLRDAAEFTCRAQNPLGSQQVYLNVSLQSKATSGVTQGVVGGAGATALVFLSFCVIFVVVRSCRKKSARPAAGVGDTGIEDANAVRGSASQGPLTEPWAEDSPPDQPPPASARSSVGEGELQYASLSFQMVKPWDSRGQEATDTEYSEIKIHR
# Trypanosoma cruzi = assay: Trypanosoma cruzi phosphomannomutase and mannose-1-phosphate guanylyltransferase assay; type: functional; conditions: 10 µM
# [5] = target: T2, Arginase-2, mitochondrial (Homo sapiens) (UniProt P78540); assay: in vitro enzyme assay to detect the production of urea directly proportional to the activity of Arginase II; type: functional; conditions: 33.3 µM; note: in the data most compounds retested in dose-response had high values
# T2 sequence (whole entry): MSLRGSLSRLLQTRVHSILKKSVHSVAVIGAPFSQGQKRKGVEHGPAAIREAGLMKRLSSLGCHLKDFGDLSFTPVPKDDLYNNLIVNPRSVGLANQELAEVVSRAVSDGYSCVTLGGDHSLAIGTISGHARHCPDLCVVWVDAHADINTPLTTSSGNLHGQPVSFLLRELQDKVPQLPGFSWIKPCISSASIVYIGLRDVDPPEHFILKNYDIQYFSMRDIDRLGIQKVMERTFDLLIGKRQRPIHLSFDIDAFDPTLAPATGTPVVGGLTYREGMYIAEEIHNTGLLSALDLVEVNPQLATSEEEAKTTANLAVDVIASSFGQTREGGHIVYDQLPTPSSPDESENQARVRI
# [6] = target: T3, Proteasome subunit beta (Trypanosoma cruzi) (UniProt O96673); assay: Trypanosoma cruzi proteasome chymotrypsin-like activity (TcProtChymo) assay.; note: in the data most compounds retested in dose-response had high values; type: functional; conditions: 9.37 µM
# T3 sequence (whole entry): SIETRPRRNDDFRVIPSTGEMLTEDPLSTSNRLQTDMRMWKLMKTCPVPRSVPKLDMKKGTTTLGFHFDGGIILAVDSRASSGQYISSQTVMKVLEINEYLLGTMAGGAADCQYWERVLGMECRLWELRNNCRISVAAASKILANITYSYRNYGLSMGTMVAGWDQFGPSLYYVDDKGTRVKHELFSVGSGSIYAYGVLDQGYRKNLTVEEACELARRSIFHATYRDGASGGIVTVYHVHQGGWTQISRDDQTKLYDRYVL
# Homo sapiens = organism: Homo sapiens; assay: To identify inhibition of the IFN signalling (Jak-Stat) pathway via expression of an eGFP reporter gene under the control of an IFN-stimulated response element (ISRE) containing MxA promoter.; type: functional; conditions: 30 µM
# [7] = target: T4, Tyrosyl-tRNA synthetase, putative (Trypanosoma cruzi (strain CL Brener)) (UniProt Q4DSP6); assay: Trypanosoma cruzi tyrosyl tRNA synthetase (TcYRS) _High Tyrosine SOP; type: functional; conditions: 30 µM; note: in the data most compounds retested in dose-response had high values
# T4 sequence (whole entry): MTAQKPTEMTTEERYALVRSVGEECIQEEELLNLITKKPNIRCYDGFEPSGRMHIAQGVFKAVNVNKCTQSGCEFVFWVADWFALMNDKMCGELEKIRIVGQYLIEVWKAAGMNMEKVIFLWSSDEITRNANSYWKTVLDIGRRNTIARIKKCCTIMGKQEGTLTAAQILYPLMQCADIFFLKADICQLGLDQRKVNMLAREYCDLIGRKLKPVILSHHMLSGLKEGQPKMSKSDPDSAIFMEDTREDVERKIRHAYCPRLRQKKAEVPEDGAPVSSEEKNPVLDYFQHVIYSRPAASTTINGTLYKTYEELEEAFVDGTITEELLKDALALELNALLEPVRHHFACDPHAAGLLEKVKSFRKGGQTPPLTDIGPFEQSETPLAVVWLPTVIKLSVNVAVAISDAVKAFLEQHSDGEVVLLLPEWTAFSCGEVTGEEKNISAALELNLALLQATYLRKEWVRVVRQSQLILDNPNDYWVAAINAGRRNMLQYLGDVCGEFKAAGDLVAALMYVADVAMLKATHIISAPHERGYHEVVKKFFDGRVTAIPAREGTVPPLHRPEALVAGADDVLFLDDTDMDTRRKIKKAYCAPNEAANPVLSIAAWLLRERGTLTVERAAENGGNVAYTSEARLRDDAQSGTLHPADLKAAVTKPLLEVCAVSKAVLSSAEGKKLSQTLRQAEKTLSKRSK
# [8] = target: T4, Tyrosyl-tRNA synthetase, putative (Trypanosoma cruzi (strain CL Brener)); assay: Trypanosoma cruzi tyrosyl tRNA synthetase (TcYRS) SOP; type: functional; conditions: 30 µM
# [9] = target: Chromo domain-containing protein 1 (Saccharomyces cerevisiae (strain ATCC 204508 / S288c) (Baker's yeast)) (UniProt P32657); assay: ScCHD-1 Enzyme Inhibition Assay; type: functional; conditions: 30 µM; note: in the data most compounds retested in dose-response had high values
# Sequence of Chromo domain-containing protein 1 (Saccharomyces cerevisiae (strain ATCC 204508 / S288c) (Baker's yeast)) (P32657 whole entry, the tested form may be a part): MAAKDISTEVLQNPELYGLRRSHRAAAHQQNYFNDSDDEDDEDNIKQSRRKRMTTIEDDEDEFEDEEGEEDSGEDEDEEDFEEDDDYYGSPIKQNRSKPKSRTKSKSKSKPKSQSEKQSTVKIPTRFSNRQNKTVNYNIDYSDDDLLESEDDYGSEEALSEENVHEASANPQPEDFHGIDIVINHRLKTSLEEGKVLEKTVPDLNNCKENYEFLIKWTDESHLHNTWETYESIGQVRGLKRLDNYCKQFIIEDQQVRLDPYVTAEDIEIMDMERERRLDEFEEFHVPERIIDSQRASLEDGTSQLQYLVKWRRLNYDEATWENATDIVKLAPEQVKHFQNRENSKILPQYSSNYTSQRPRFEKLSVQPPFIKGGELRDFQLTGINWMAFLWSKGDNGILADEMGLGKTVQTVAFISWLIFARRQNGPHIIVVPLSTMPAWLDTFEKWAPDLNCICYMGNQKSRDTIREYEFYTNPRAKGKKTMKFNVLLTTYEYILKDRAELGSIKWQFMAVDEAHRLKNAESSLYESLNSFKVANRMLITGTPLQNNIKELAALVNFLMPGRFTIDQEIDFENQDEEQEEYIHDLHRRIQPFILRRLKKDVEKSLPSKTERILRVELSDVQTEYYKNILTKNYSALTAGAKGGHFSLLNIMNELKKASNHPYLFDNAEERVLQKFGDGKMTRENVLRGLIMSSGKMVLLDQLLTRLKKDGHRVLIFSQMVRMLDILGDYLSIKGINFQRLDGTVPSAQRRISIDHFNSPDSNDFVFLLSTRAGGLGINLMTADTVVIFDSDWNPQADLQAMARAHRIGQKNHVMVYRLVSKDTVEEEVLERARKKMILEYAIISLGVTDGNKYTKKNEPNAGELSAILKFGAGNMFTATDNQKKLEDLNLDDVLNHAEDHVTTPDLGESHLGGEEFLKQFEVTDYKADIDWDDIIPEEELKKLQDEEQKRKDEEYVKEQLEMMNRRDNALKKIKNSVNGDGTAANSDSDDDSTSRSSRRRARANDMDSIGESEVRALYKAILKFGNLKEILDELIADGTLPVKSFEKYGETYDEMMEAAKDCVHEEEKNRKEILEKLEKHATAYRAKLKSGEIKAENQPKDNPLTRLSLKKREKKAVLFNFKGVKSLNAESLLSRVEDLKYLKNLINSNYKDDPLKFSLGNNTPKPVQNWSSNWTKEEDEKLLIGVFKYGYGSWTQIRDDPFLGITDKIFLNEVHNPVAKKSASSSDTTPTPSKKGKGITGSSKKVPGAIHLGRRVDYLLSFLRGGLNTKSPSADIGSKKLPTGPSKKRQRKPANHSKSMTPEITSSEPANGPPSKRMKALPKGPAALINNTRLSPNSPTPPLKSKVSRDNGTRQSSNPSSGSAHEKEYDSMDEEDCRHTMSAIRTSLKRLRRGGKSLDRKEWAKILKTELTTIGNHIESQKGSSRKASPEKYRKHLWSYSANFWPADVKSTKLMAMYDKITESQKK
# Sequence of Protein translocase subunit SecA (Escherichia coli (strain K12)) (P10408 whole entry): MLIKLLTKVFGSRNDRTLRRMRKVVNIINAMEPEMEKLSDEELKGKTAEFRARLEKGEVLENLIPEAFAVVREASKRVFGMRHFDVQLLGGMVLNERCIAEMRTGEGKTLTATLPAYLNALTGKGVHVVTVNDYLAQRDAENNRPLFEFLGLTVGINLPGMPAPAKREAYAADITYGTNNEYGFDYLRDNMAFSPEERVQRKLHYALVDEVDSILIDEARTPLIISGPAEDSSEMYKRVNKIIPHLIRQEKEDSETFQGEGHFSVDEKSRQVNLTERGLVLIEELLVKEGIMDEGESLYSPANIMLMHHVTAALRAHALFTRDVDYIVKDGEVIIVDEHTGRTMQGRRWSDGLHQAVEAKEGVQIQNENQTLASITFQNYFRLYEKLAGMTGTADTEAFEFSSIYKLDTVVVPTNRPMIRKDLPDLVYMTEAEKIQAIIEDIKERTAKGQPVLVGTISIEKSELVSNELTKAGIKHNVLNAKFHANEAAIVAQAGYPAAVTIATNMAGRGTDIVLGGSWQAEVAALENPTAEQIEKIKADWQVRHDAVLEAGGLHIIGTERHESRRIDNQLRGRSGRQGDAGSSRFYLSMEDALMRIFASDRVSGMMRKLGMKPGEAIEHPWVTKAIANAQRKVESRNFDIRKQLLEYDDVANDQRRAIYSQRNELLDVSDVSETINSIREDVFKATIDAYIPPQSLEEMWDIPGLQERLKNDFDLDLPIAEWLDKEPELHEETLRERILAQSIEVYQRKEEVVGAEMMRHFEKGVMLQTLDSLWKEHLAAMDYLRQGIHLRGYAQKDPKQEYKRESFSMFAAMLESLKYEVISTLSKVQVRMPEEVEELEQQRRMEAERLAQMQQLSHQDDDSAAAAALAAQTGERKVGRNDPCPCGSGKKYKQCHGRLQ
Structure (SMILES),Percent Effect [1] [%],Percent Effect [2] [%],Percent Effect [3] [%],Percent Effect [4] [%],Percent Effect (Trypanosoma cruzi) [%],Percent Effect [5] [%],Percent Effect [6] [%],Percent Effect (Homo sapiens) [%],Percent Effect [7] [%],Percent Effect [8] [%],Percent Effect [9] [%]
c1ccc(Cn2cc(CNC3CCc4ncnn4C3)cn2)cc1 (configuration not stated),-3.66,6.33,-0.419,1.15,0.923,-3.66,5.66,4.51,3.12,10.1,-19.2
CCOc1ccc(C(=O)NS(=O)(=O)c2cncc(Br)c2)cc1OC,-4.35,13.5,-8.62,34.9,10.6,3.81,0.517,2.53,3.7,9.76,-13.3
CN1CC(=O)N(c2ccccc2)CC12CCN(Cc1nccs1)C2 (configuration not stated),3.96,5.33,4.18,-3.23,-6.95,-56.1,13,-0.957,4.17,22.5,-4.64
CCc1cnc(CN(C(C)=O)C2CCN(CCc3cccs3)C2)o1 (configuration not stated),-3.22,13.2,0.738,-12.5,-4.95,2.16,21.6,4.61,7.39,6.17,-8.12
Cn1c(Cn2ccnc2)nnc1C1CCCN(C2CCCCC2)C1 (configuration not stated),-3.14,8.11,5.59,1.26,1.93,2.38,3.1,-7.16,5.82,19.5,-3.83
COc1cccc(S(=O)(=O)CCN2CCCN(C(C)=O)CC2)c1,-0.358,5.33,-1.44,13.1,6.13,24,1.22,18.5,1.64,6.17,-15.8
c1nc2c(c(-c3ccsc3)n1)CCN(Cc1ccoc1)CC2,-1.1,-5.41,14.1,-1.76,-2.15,-1.67,5.83,12.5,-6.93,-3.66,-0.614
O=C(CSc1nncs1)N1CCN(Cc2ccc(Cl)s2)CC1,-2.74,5.48,4.99,1.5,5.88,0,18.1,16.3,4.3,12.5,-13.2
Cc1nc(C2CCCN(C(=O)Cn3ccccc3=O)C2)no1 (configuration not stated),-0.276,0,3.05,1.79,-0.564,4.6,-4.84,8.71,2.45,4.88,3.7
O=C(COCC1CC1)N1CCCC(n2cccn2)C1 (configuration not stated),-2.32,13.9,1.73,-2.9,-2.36,2.8,13.4,-5.32,-1.04,-7.59,-22.9
O=C(CN1CCCC1Cn1cncn1)Nc1cccnc1 (configuration not stated),-3.94,9.72,-1.95,0.616,-1.26,4.86,16,-11.7,5.26,10.3,-1.86
Cc1cc(C(=O)N2CCC(c3nccn3Cc3ccncc3)CC2)no1,-4.98,8.22,5.77,-7.08,-0.979,5.46,12.6,7.62,8.6,15,-1.03
COc1ccccc1CC(=O)NS(=O)(=O)c1cncc(Br)c1,-4.15,2.6,4.69,-5.24,-1.87,2.13,1.35,21.7,-4.85,-4.88,-7.14
Cc1cc(F)ccc1CN1CCCC2(C1)OCCO2,-1.89,2.7,-1.85,-3.22,0.391,1.67,6.34,1.71,2.97,-3.66,-3.73
CN(C)C(=O)NCc1cc2n(n1)CCN(C[C@H]1[C@@H]3CNC[C@@H]31)C2,-4.24,13.5,-5.71,30.6,9.65,15.7,9.65,10.3,3.7,19.5,-12.2
CN(C)C(=O)CC1CC2(CCN(c3ncccn3)CC2)c2ccccc21 (configuration not stated),-7.49,5.41,5.36,-1.25,3.32,2.92,4.14,6.8,5.94,3.66,-4.19
CN1CCN(C(CNC(=O)CCn2cccn2)c2cccs2)CC1 (configuration not stated),1.81,-2.67,-4.22,0.224,-3.6,4.17,6.63,5.37,2.73,3.7,2.11
Cc1nc(CN2C(=O)COC3(CCN(Cc4ccco4)CC3)C2C)cs1 (configuration not stated),-3.92,2.74,3.27,2.66,-3.37,-3.19,15.8,2.79,3.12,6.17,-2.61
CC(C)CCn1c(=O)nc2n1C(=O)N(c1ccc(F)cc1)C2,-5.09,-2.63,10.5,-4.96,-1.46,-10.7,12.4,13.5,-2.13,-10.4,15.2
COc1ccc(C(C)=O)c(OCC(=O)NC(C)c2ccc(F)cc2)c1 (configuration not stated),-0.739,10.8,-5.53,8.21,5.77,23.6,9.19,-11.8,0,11.1,-6.76
Cn1cc(N2CC3(CCN(Cc4cccs4)CC3)OCC2=O)cn1,-0.959,-2.74,-1.55,15.7,2.38,3.19,3.68,2.59,-14.6,8.64,-2.76
COc1ccc2cc(C(=O)N3CCCCC3CC(N)=O)[nH]c2c1 (configuration not stated),-4.78,15.6,7.25,13.8,-0.187,-3.56,5.57,-10.4,5.83,12.2,-4.84
